This note sets out measurements from PubChem BioAssay (Tox21).

Structures are written as SMILES. Several values for one entry are separate records, joined by “and”; a condition that tells them apart may be missing. Equal values may be shown once. Inconclusive results are not listed. Activity calls are given as the source filed them. Unless noted, calls follow the shape of the dose curve; as a rule, active = well fitted curve in the direction sought with a large enough effect in the repeat runs; inconclusive = weak or mixed curves; inactive = flat fitted curve, though single readings scatter.

A short description of experiment [1]: qHTS assay to test for compound auto fluorescence at 535 nm (green) in HEK293 cells (AID 720680). On the technique in general: In qHTS, concentration-response curves come from the screen itself.
Experiment [2] in a line: qHTS assay to test for compound auto fluorescence at 460 nm (blue) in HEK293 cell free culture (AID 720681). The procedure, abridged: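 Blue fluorescence (Ex 405/Em 460 nm, triamterene-equivalent) was read immediately after pin transfer of compound or DMSO into medium (DMEM, 10% FBS) without cells.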
Experiment [3] in a line: qHTS assay to test for compound auto fluorescence at 535 nm (green) in HEK293 cell free culture (AID 720682). The procedure, abridged:
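Fluorescein serves as the green reference fluorophore; each compound's intrinsic emission at 535 nm (excitation 485 nm) is reported as an equivalent amount of that dye, measured in serum-containing DMEM without cells.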

Experiment [4] is described as follows: qHTS assay to test for compound auto fluorescence at 590 nm (red) in HEK293 cell free culture (AID 720683). The procedure, abridged:
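Red-channel autofluorescence of compounds in culture medium (DMEM, 10% FBS), no cells, measured at 540/590 nm. Rose Bengal sodium is the reference fluorophore for equivalence.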

The nature of experiment [5]: qHTS assay to test for compound auto fluorescence at 590 nm (red) in HepG2 cell free culture (AID 720684). The procedure, abridged: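 Steps: dispense MEM/10% FBS medium, no cells; pin compound or DMSO vehicle; read red channel, Ex/Em 540/590 nm. Output given as Rose Bengal sodium equivalents.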
Experiment [6] can be described thus: qHTS assay to test for compound auto fluorescence at 460 nm (blue) in HepG2 cell free culture (AID 720685). The essentials: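 Compound (23 nL) or DMSO pinned into cell-free MEM with 10% FBS; blue fluorescence read at 405/460 nm excitation/emission, expressed as auto-fluorescence equivalency to triamterene.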
The nature of experiment [7]: qHTS assay to test for compound auto fluorescence at 535 nm (green) in HepG2 cell free culture (AID 720686).
A short description of experiment [8]: qHTS assay to test for compound auto fluorescence at 460 nm (blue) in HepG2 cells (AID 720687). The procedure, abridged: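 Blue-channel autofluorescence (Ex/Em 405/460 nm, triamterene-equivalent) was measured after 1 hr compound exposure at 37 C, 5% CO2. Cells were HepG2, plated overnight at 37 C in MEM plus 10% FBS.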
The target in experiment [9] is Glucocorticoid receptor (Homo sapiens) (UniProt P04150). As to the kind of experiment: qHTS assay to identify small molecule agonists of the glucocorticoid receptor (GR) signaling pathway (AID 720691; active = well fitted activation curve with a large enough effect in the signal ratio in the repeat runs, not every such curve was filed as active; the % refers to the signal ratio). The essentials:
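Fluorescence intensity from LiveBLAzer B/G FRET substrate (2 h, room temperature) reports beta-lactamase expression driven by the glucocorticoid response element in GR-bla HeLa cells after 18 h compound exposure at 37 C.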

The target is the same in experiment [10]. The experiment in a line: qHTS assay to identify small molecule antagonists of the glucocorticoid receptor (GR) signaling pathway (AID 720692; active = well fitted inhibition curve with a large enough effect in the signal ratio in the repeat runs, not every such curve was filed as active; the % refers to the signal ratio; also: potency is read from the fitted curve at half-maximal effect). The essentials: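 HeLa GR-bla cells; cmpd + dex 5 nM final, 18 h 37 C; LiveBLAzer B/G FRET substrate 2 h RT; fluorescence intensity read. Antagonist mode, qHTS.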

Chain of Glucocorticoid receptor (Homo sapiens) (P04150 whole entry, looked up): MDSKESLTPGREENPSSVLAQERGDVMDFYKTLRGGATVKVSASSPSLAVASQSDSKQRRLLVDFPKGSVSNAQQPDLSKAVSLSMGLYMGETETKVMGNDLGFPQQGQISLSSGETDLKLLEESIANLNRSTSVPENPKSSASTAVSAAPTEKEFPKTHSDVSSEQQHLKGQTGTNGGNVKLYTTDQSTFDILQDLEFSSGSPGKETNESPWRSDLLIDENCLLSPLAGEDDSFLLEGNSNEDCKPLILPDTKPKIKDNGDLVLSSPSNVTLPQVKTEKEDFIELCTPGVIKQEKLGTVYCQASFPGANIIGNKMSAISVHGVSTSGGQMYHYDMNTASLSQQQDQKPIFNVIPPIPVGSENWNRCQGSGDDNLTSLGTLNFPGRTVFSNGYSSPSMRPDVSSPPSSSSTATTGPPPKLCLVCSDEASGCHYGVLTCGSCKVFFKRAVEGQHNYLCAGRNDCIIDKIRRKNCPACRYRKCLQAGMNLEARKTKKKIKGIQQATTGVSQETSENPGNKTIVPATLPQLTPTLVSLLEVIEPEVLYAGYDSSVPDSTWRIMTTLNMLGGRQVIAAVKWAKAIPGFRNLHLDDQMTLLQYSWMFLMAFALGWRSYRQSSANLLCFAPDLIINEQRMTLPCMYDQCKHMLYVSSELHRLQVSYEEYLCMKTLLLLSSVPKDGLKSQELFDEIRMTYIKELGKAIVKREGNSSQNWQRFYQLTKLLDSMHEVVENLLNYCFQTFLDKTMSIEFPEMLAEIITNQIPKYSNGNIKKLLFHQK

Take `CCCCCCCCCCCC(=O)O`: the result in experiment [1], in experiment [2], in experiment [3], in [4], in experiment [5] and in experiment [6] was inactive. Further, the compound was called inactive in [7] and in [8].

Consider `CCn1cc[n+](C)c1C`, for which the call in experiment [1], in [2], in [3], in experiment [4], in [5] and in [6] was inactive. Besides, the result in [7] and in [8] was inactive.

As for `CCCC[n+]1ccc(C)cc1`, the compound was classed as inactive in [2], in [3], in experiment [4], in experiment [5], in experiment [6] and in [7]. For the same compound, in experiment [8], the compound was called inactive.

For `CC[n+]1ccccc1`, the compound was called inactive in experiment [2], in [3], in experiment [4], in experiment [5], in experiment [6] and in [7]. Further, the outcome in [8] was inactive.

As for `O=C(O)CCl`, the compound was called inactive in experiment [1], in experiment [2], in experiment [3], in [4], in experiment [5] and in [6]. Also, the compound was called inactive in experiment [7], in [8] and in experiment [9]. Besides, in experiment [10], the Potency entry was “inactive”.

Turning to `CC[N+](CC)(CC)CC`, the result in experiment [1], in experiment [2], in [3], in [4], in [5] and in experiment [6] was inactive. The compound was called inactive in experiment [7], in experiment [8] and in [9]. In addition, the Potency entry in [10] was “inactive”.

With `Nc1ccc(-c2ccc(N)cc2)cc1`, the result in experiment [1], in [2], in experiment [3], in experiment [4], in [5] and in experiment [6] was inactive. Moreover, the outcome in [7], in experiment [8] and in experiment [9] was inactive. Further, the Potency result in experiment [10] was “inactive”.

For `CN(C)[C@@H]1C(=O)C(C(N)=O)=C(O)[C@@]2(O)C(=O)C3=C(O)c4c(O)cccc4[C@@](C)(O)[C@H]3[C@H](O)[C@@H]12`, the result in [1], in [2], in experiment [3], in experiment [4], in [5] and in [6] was inactive. Moreover, the compound was called inactive in experiment [7] and in [8].

Turning to `O=C(O)c1nc(Cl)ccc1Cl`, the result in experiment [1], in experiment [2], in experiment [3], in experiment [4], in [5] and in experiment [6] was inactive. Besides, the outcome in experiment [7], in experiment [8] and in [9] was inactive. Besides, in experiment [10], the Potency result was “inactive”.

Regarding `C[C@]12CCC(=O)C=C1CC[C@@H]1[C@@H]2CC[C@]2(C)C(=O)CC[C@@H]12`, the compound was classed as inactive in experiment [2], in [3], in experiment [4], in [5], in [6] and in experiment [7]. For the same compound, the compound was classed as inactive in experiment [8].

Regarding `Oc1ccccc1-c1ccccc1`, the call in [1], in experiment [2], in [3], in experiment [4], in [5] and in experiment [6] was inactive. Moreover, the call in [7] and in [8] was inactive.

`CC(=O)[O][Hg][c]1ccccc1`: the result in [1], in [2], in experiment [3], in experiment [4], in experiment [5] and in experiment [6] was inactive. The compound was called inactive in experiment [7] and in experiment [8].

Consider `COc1ccc(N)cc1`, for which the compound was called inactive in experiment [1], in experiment [2], in experiment [3], in experiment [4], in experiment [5] and in [6]. In addition, the call in experiment [7], in experiment [8] and in experiment [9] was inactive. Further, the Potency entry in experiment [10] was “inactive”.

As to `CCCCn1cc[n+](C)c1C`, the result in experiment [1], in experiment [2], in experiment [3], in experiment [4], in experiment [5] and in experiment [6] was inactive. Besides, the outcome in [7] and in [8] was inactive.

In the case of `CCCCn1cc[n+](C)c1`, the call in experiment [1], in experiment [2], in [3], in experiment [4], in experiment [5] and in [6] was inactive. Also, the compound was called inactive in [7] and in experiment [8].

`CCCC[N+]1(C)CCCC1`: the result in [2], in [3], in experiment [4], in [5], in experiment [6] and in experiment [7] was inactive. Moreover, the compound was called inactive in [8].

Regarding `CNC`, the outcome in experiment [1], in experiment [2], in experiment [3], in [4], in experiment [5] and in experiment [6] was inactive. For the same compound, the compound was called inactive in experiment [7], in [8] and in experiment [9]. The Potency result in experiment [10] was “inactive”.

Consider `Nc1ccc(Cl)cc1`, for which the compound was classed as inactive in experiment [1], in [2], in experiment [3], in experiment [4], in [5] and in experiment [6]. The outcome in [7], in [8] and in experiment [9] was inactive. Further, in experiment [10], the Potency result is “inactive”.

`C=CCOC(Cn1ccnc1)c1ccc(Cl)cc1Cl` (stereo not drawn): the compound was called inactive in experiment [1], in experiment [2], in experiment [3], in experiment [4], in [5] and in experiment [6]. For the same compound, the outcome in experiment [7], in [8] and in [9] was inactive. For the same compound, the Potency result in experiment [10] is “inactive”.

`O=S(=O)(O)O`: the outcome in [2], in experiment [3], in [4], in experiment [5], in [6] and in experiment [7] was inactive. The call in [8] was inactive.

With `CCC(=O)C(CC(C)N(C)C)(c1ccccc1)c1ccccc1` (stereo not drawn), the compound was called inactive in experiment [1], in [2], in experiment [3], in experiment [4], in experiment [5] and in experiment [6]. Further, the compound was classed as inactive in experiment [7], in [8] and in experiment [9]. Further, in experiment [10], the Potency entry is “inactive”.

`O=C(O)C(Cl)(Cl)Cl`: the compound was called inactive in experiment [1], in experiment [2], in [3], in experiment [4], in experiment [5] and in experiment [6]. The compound was classed as inactive in experiment [7] and in experiment [8].

In the case of `OCCOc1ccccc1`, the outcome in experiment [1], in experiment [2], in [3], in [4], in experiment [5] and in [6] was inactive. Besides, the call in experiment [7], in experiment [8] and in experiment [9] was inactive. Further, the Potency entry in experiment [10] is “inactive”.

As for `COCC(=O)N(c1c(C)cccc1C)C(C)C(=O)OC` (stereo not drawn), the compound was called inactive in [2], in experiment [3], in experiment [4], in experiment [5], in [6] and in experiment [7]. For the same compound, in experiment [8], the call was inactive.

For the compound `Cc1cc(-c2ccc(N)c(C)c2)ccc1N`, the compound was classed as inactive in [1], in experiment [2], in [3], in experiment [4], in experiment [5] and in experiment [6]. For the same compound, the call in experiment [7] and in [8] was inactive.

As for `Cc1cc(Cl)ccc1N`, the call in experiment [1], in experiment [2], in experiment [3], in experiment [4], in experiment [5] and in [6] was inactive. Also, the result in experiment [7], in [8] and in [9] was inactive. The Potency entry in [10] was “inactive”.

Take `COP(=O)(OC)C(O)C(Cl)(Cl)Cl` (stereo not drawn): the compound was called inactive in experiment [1], in experiment [2], in experiment [3], in experiment [4], in [5] and in [6]. Besides, the result in experiment [7], in experiment [8] and in experiment [9] was inactive. Besides, the Potency entry in experiment [10] is “inactive”.

Turning to `Nc1ccc(-c2ccc(N)c(Cl)c2)cc1Cl`, the compound was called inactive in experiment [1], in [2], in experiment [3], in experiment [4], in [5] and in [6]. In addition, the compound was classed as inactive in [7] and in [8]. The Potency in experiment [10] is 19.6 µM (active) and 11.5 µM (active) and 19.5 µM (active).

Regarding `O=C(O)CC(O)(CC(=O)O)C(=O)O`, the compound was called inactive in experiment [1], in experiment [2], in experiment [3], in experiment [4], in [5] and in [6]. Moreover, the result in [7] and in [8] was inactive.

Consider `CCCC[N+]1(C)CCCCC1`, for which the result in experiment [1], in experiment [2], in experiment [3], in [4], in experiment [5] and in [6] was inactive. Also, the compound was called inactive in experiment [7] and in experiment [8].

For `CCCC[n+]1ccccc1`, the call in experiment [2], in [3], in experiment [4], in experiment [5], in experiment [6] and in experiment [7] was inactive. Besides, the result in experiment [8] was inactive.

On to `Oc1cccc2cccnc12`, for which the call in [2], in experiment [3], in experiment [4], in [5], in [6] and in [7] was inactive. In addition, the compound was called inactive in experiment [8].
